Values without a mark were called inactive. The call rests on the fitted dose curve; in most records, active means well fitted activation curve with a large enough effect in the repeat runs; inconclusive means weak or mixed curves; inactive means flat fitted curve, though single readings scatter.
Assay: A CellTox Green Cytotoxicity Assay to monitor cytotoxicity in HEK293 cells - 0 hour (AID 1224869); further: nearly all actives have a fitted effect of over 50% in size
Conditions: CellTox Green fluorescence; series mostly up to 76.8 µM; cytotoxicity: at the top concentration
Description: National Center for Advancing Translational Sciences [NCATS]
NIH Chemical Genomics Center [NCGC]
U.S. Environmental Protection Agency [EPA]
National Institutes of Environmental Health Sciences [NIEHS]
National Toxicology Program [NTP]
Cell-based models are critical for drug discovery. Determining the natural cytotoxic effects resulting from test compounds is an essential research activity. A CellTox Green Cytotoxicity Assay to monitor cytotoxicity in real time of continues cell culture during 40 hours of the compound treatment was used to screen Tox21 10K library compounds in Hek293 cells. CellTox Green Cytotoxicity Assay is a nonlytic, homogeneous, biofluorescent method to measure cytotoxicity in cell culture after experimental manipulation. The assay system uses a proprietary asymmetric cyanine dye that is excluded from viable cells but preferentially stains the dead cell's DNA. […] Viable cells produce no appreciable increases in fluorescence. Therefore, the fluorescence signal produced by the binding interaction with dead cell DNA is proportional to cytotoxicity.
The mixture of Hek293 cell suspension and reagents were dispensed at 600cells/6 ul/well in 1536-well tissue culture treated black solid bottom plates using a Multidrop dispenser. After the assay plates were incubated at a 37 C/5% CO2 incubator for 5 hours, 23 nL of compounds dissolved in DMSO, positive and negative controls was transferred to the assay plate by a pintool work station. The plates were incubated at 37 C for 40 hours. The fluorescence intensity were measured at 0h, 8h, 16h, 24h, 32h and 40h time points using ViewLux plate reader during compound treatment.
On the % scale 0 is the no-effect control and ±100 the full control effect.

Structure (SMILES)	cytotoxicity
C=CC(=O)CC	-4.09%
CC12CCCC=C1C(=O)OC2=O (stereo not given)	2.94%
O=C(O)/C=C(\CC(=O)O)C(=O)O	-1.39% [at 35.3 µM]
CCC(C)SSC(C)CC (stereo not given)	8.45%
CC(=O)Nc1ccc(S(=O)(=O)Nc2cc(C)on2)cc1	0.505% [at 35.3 µM]
CCOc1ccccc1OCCN[C@H](C)Cc1ccc(OC)c(S(N)(=O)=O)c1	-4.31% [at 35.3 µM]
C[C@H]1COc2c(C3(N)CC3)c(F)cc3c(=O)c(C(=O)O)cn1c23	-12.6% [at 35.3 µM]
O=c1c(O)c(O)c1=O	3.03%
C/C(Cl)=C/CCl	-0.409%
O=C(O)Cc1ccccc1Oc1ccc(Cl)cc1Cl	4.63% [at 35.3 µM]
NCC1CCC(C(=O)Oc2ccc(CCC(=O)O)cc2)CC1 (stereo not given)	-0.293% [at 35.3 µM]
Clc1ccc2c(c1)Nc1ccccc1S2	14.4% [at 35.3 µM]
CC(C)(Sc1cc(C(C)(C)C)c(O)c(C(C)(C)C)c1)Sc1cc(C(C)(C)C)c(O)c(C(C)(C)C)c1	2.87% [at 35.3 µM]
CCc1ncc(C)[nH]1	-3.7%
CC(C)C[P+](C)(CC(C)C)CC(C)C	18%
CCCCC(CC)CCC(CC(C)C)OS(=O)(=O)O (stereo not given)	0.482%
COC(=O)c1ccc(NC(C)=O)cc1OC	0.191% [at 35.3 µM]
COc1cnc(NS(=O)(=O)c2ccc(N)cc2)nc1	2.84% [at 35.3 µM]
Cc1ccc(O)c(C(=O)c2ccccc2)c1	-4.88%
CCCCCCCOC(C)=O	17.3%

Structure (SMILES)	cytotoxicity
CCCOc1ccc(C(=O)OCCN(CC)CC)cc1N	2.72% [at 35.3 µM]
CCOC(=O)CN1CCCC1=O	-1.14% [at 35.3 µM]
Cc1cc(C)c(C)c(C)c1	-8%
COC(=O)C(c1ccccc1Cl)N1CCc2sccc2C1 (stereo not given)	3.29% [at 35.3 µM]
Cc1nnc(C(=O)NC(C)(C)c2nc(C(=O)NCc3ccc(F)cc3)c(O)c(=O)n2C)o1	8.97% [at 35.3 µM]
CCCCCCCC(=O)N(C)C	0.766%
C[Si](C)(C)O[Si](O)(O)O	-1.01%
C=COCCCCO	2.21%
NC[C@H]1O[C@H](O[C@H]2[C@H](O)[C@@H](O[C@H]3O[C@H](CO)[C@@H](O)[C@H](N)[C@H]3O)[C@H](N)C[C@@H]2N)[C@H](N)[C@@H](O)[C@@H]1O	-1.07% [at 15.8 µM]
CC(=O)/C=C/C=C1/C2CCC(C2)C1(C)C (stereo not given)	3.23% [at 35.3 µM]
CCCCCCC(=O)c1ccccc1	2.53%
CC(C)(C)OC=O	1.6%
C=CC(=O)OCC[N+](C)(C)C	5.21%
O=CN1CCCCC1	0.338%
CC1(C)CC(N)CC(C)(C)N1	-0.187%
CC(=O)c1ccc(O)c(C(N)=O)c1	-1.17% [at 35.3 µM]
CCCCCCCCCCCC(C)=O	-0.93%
Cc1ccccc1OCC(=O)O	1.76%
CC(=O)c1c(C)cc(C(C)(C)C)cc1C	-0.659%
C=CC(=O)OCCOCCOCC	3.45%

From PubChem BioAssay (Tox21)
